# Test results: ChEMBL document CHEMBL1157539, “Thousands of chemical starting points for antimalarial lead identification” (Nature, 2010)
# Assays:
# Format in all cases: functional
# Plasmodium falciparum [1] = experiment: GSK_TCMDC: Inhibition of Plasmodium falciparum 3D7 in whole red blood cells, using parasite LDH activity as an index of growth. Test compounds present at 2uM
# Plasmodium falciparum [2] = experiment: GSK_TCMDC: Inhibition of Plasmodium falciparum Dd2 in whole red blood cells, using parasite LDH activity as an index of growth. Test compounds present at 2uM
# HepG2 = experiment: GSK_TCMDC: Percent inhibition of human HepG2 cell line. Test compounds present at 10uM.
smiles,measurement,setting,value
Nc1c(Cl)cc(C(O)CNCCCCCCOCCc2ccc(O)cc2)cc1Cl.O=C(O)/C=C/C(=O)O (stereo not drawn),Inhibition,Plasmodium falciparum [1],97%
same,Inhibition,Plasmodium falciparum [2],97%
same,Inhibition,HepG2,13%
Cc1ccccc1Cc1cccc(/N=C(\N)Nc2ccc(Cl)cc2)n1,Inhibition,Plasmodium falciparum [1],91%
same,Inhibition,Plasmodium falciparum [2],56%
same,Inhibition,HepG2,48%
CN(C)CCCOc1ccc(-c2nc(-c3ccc4c(c3)CCC4=NO)c(-c3ccncc3)[nH]2)cc1.Cl,Inhibition,Plasmodium falciparum [1],96%
same,Inhibition,Plasmodium falciparum [2],63%
same,Inhibition,HepG2,68%
Fc1ccc2[nH]ccc(=NN=Cc3ccccc3Cl)c2c1,Inhibition,Plasmodium falciparum [1],100%
same,Inhibition,Plasmodium falciparum [2],39%
same,Inhibition,HepG2,3%
NC(=O)C1CCN(Cc2cccc(-c3cccc(-c4nc5cc(F)ccc5[nH]4)c3)c2)CC1.O=C(O)C(F)(F)F,Inhibition,Plasmodium falciparum [1],100%
same,Inhibition,Plasmodium falciparum [2],7%
same,Inhibition,HepG2,15%
C=C(C)Cn1cc(C2CCN(CCN3CCC(CNC(=O)c4ccc(-c5ccc(C#N)cc5)cc4)CC3)CC2)c2ccccc21,Inhibition,Plasmodium falciparum [1],99%
same,Inhibition,Plasmodium falciparum [2],94%
same,Inhibition,HepG2,64%
Cc1cccc2nc(-c3cccc(-c4cccc(C(=O)NCc5nccn5C)c4)c3)[nH]c12,Inhibition,Plasmodium falciparum [1],99%
same,Inhibition,Plasmodium falciparum [2],50%
same,Inhibition,HepG2,22%
CC(=O)c1ccc(N2C(=O)C3C(Cc4ccc(OC(C)(C)C)cc4)NC4(C(=O)N(Cc5ccc(C(C)(C)C)cc5)c5ccccc54)C3C2=O)cc1 (stereo not drawn),Inhibition,Plasmodium falciparum [1],86%
same,Inhibition,Plasmodium falciparum [2],81%
same,Inhibition,HepG2,13%
CCn1c2ccccc2c2cc(C=NN=c3cc(C)[nH]c4ccccc34)ccc21,Inhibition,Plasmodium falciparum [1],100%
same,Inhibition,Plasmodium falciparum [2],97%
same,Inhibition,HepG2,19%
O=S(=O)(Nc1cccc(F)c1CNCc1ccccn1)c1ccc(Cl)c(Cl)c1,Inhibition,Plasmodium falciparum [1],92%
same,Inhibition,Plasmodium falciparum [2],34%
same,Inhibition,HepG2,45%
Cc1ccccc1C1CCN(c2ccc(C(=O)Nc3ccccc3)cn2)CC1.O=C(O)C(F)(F)F,Inhibition,Plasmodium falciparum [1],95%
same,Inhibition,Plasmodium falciparum [2],94%
same,Inhibition,HepG2,53%
